# TDP1 cell CPT – DT40-hTDP1 cell growth loss with CPT; chicken DT40 Tdp1-/-;hTDP1 cells + 20 nM CPT, ATP luminescence, 48 h; Potency, µM (top dose mostly 46.2 µM), for the others: top-dose activity change, negative = growth inhibition, hits mostly inhibitors; actives 12% (n = 420,000); AID 686979; further: potency means the concentration at half of the fitted maximal effect; on the % scale 0 is the no-effect control and ±100 the full control effect; nearly all actives have a fitted effect of over 55% in size
#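 Chicken DT40 Tdp1-/- cells stably complemented with human TDP1 were seeded at 400 cells/well in medium containing 20 nM camptothecin, exposed to pin-transferred compounds, and grown at 37 °C for at least 48 hr. Viability was read as ATP luminescence.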
# D3 antag – blocks the human D3 dopamine receptor; D3R cells, DiscoveRx beta-arrestin luminescence, antagonist mode; stronger effect = lower value; max response, negative = inhibition, %; actives 2.5% (n = 360,000); AID 652054; in the data active means max response below about -50%; inconclusive means no clear call, values can overlap the other calls; further: on the % scale 0 is the no-effect control and ±100 the full control effect
# Target sequence (P35462 whole entry, looked up): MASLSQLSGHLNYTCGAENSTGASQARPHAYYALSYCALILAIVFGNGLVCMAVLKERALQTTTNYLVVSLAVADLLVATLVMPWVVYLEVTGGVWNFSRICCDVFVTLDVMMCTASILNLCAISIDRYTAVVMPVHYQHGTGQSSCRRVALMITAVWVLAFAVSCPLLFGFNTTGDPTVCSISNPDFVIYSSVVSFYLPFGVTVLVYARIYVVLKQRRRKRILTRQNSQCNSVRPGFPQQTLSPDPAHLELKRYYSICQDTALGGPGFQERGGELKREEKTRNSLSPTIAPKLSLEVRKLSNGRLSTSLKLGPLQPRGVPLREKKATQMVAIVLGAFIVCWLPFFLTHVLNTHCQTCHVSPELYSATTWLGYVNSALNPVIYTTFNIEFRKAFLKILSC
#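 Cells plated overnight at 1500 cells/well, then exposed to library compounds with dopamine controls for 90 minutes at 37 degrees C. DiscoveRx reagent added for 30–60 minutes at room temperature; luminescence read, quantitative HTS format.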
# D3 ag – agonists of human D3 dopamine receptor | P35462 | D3R DiscoveRx beta-arrestin cells, luminescence, 90 min | max activation, % | actives 0.58% (n = 410,000) | AID 652048; in the data active means max activation above about 30%; further: 0% is about no effect
#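 Cells at 1500/well, incubated overnight, then treated with pinned compounds (dopamine as control) for 90 min at 37 degrees C. DiscoveRx reagent added for 30 - 60 minutes at room temperature; luminescence read.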
# IL1B secr inh – inflammasome signaling inhibition, IL-1 beta readout; THP-1 LPS/ATP IL-1B secretion, AlphaLISA, 16 h; stronger effect = lower value; activity change, % at 57.5 µM; actives 4.7% (n = 360,000); AID 743279; in the data active means activity change below about -50%; inconclusive means mostly about -30% to -49%; further: on the % scale 0 is the no-effect control and ±100 the full control effect
#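 THP-1 cells pretreated 1 hr with compounds (up to 57.5 uM final), then stimulated with LPS (250 ng/mL final) plus ATP (1.25 mM final); secreted IL-1B measured by AlphaLISA after 16 hr, decreased signal indicating inhibition.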
# ClpP mod – qHTS Assay for Activators of ClpP; Potency, µM (top dose mostly 57.5 µM), inactives show at the highest dose activity change, negative = active; actives 1.9% (n = 340,000); purified B. subtilis ClpP, FRET peptide cleavage, 20 min; ATP-dependent Clp protease proteolytic subunit (Bacillus subtilis (strain 168)), P80244; active means well fitted falling curve with a large enough effect; inconclusive means small, poorly fitted or top-dose-only effect; inactive means no such curve, though single readings can be large or run the other way; further: potency means the concentration at half of the fitted maximal effect; the source files actives as falling curves though it sought activators and does not explain the sign; nearly all actives have a fitted effect of over 65% in size
# Target sequence (P80244 whole entry, looked up): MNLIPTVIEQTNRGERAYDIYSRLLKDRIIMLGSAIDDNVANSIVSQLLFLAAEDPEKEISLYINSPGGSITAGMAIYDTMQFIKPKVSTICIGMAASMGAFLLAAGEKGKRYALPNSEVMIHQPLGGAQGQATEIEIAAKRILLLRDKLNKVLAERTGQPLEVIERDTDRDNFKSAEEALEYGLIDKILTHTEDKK
#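 ClpP 10 microg/mL final, pH 8 Tris/KCl buffer with BSA, glycerol, Tween-20; compound pinned in; FRET-FV substrate; RT 20 min; Ex320/Em430; ΔFRET vs ADEP 5.8 microM, DMSO, no enzyme.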
# DT40 TDP1 no CPT – qHTS for Inhibitors of human tyrosyl-DNA phosphodiesterase 1 (TDP1): qHTS in cells in absence of CPT. DT40 Tdp1-/- hTDP1 cells, no CPT, ATP luminescence, 48 h. Potency, µM (doses to about 46.2 µM), without a hit: at the highest dose activity change, negative = growth inhibition, most hits filed as inhibitors. actives 15% (n = 420,000). AID 686978, 2013; further: potency means the concentration at half of the fitted maximal effect; on the % scale 0 is the no-effect control and ±100 the full control effect; nearly all actives have a fitted effect of over 55% in size
#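 No-CPT arm: Tdp1-/-;hTDP1 DT40 cells (400/well) plus compounds, incubated ≥48 hr at 37 °C. Readout CellTiter-Glo luminescence.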
# An asterisk follows results filed as active; ? = inconclusive; / = no result given; [ ] = remark or other dose. This is a sample that favours compounds with a hit; in the whole collection about 21% have one here. Unless noted, the call rests on the fitted dose curve; in most records, active means well fitted inhibition curve with a large enough effect; inconclusive means small, poorly fitted or top-dose-only effect; inactive means flat fitted curve, though single readings scatter.
SMILES,TDP1 cell CPT,D3 antag,D3 ag,IL1B secr inh,ClpP mod,DT40 TDP1 no CPT
COc1ccccc1C(=O)NCCC(=O)N1CC(C)OC(C)C1 (configuration not stated),-6%,-1,-3,5,/,-21%
Cc1ccc(C(=O)N2CCCC(N(C)Cc3ccccc3)C2)s1 (configuration not stated),-8%,-62*,-12,0,22µM*,-8%
Cc1ccccc1OCC(O)Cn1c(N2CCCCC2)nc2c1c(=O)[nH]c(=O)n2C (configuration not stated),?,-9,4,57,-1%,8.2µM*
O=C(CSc1nc2ccccc2c(=O)n1CCCN1CCOCC1)Nc1ccccc1OC(F)F,18µM*,-1,0,-24,1%,21µM*
COC(=O)c1c(N2C(=O)[C@H]3[C@@H](C2=O)[C@]2(C(=O)Nc4c(C)cccc42)N2CCC[C@@H]32)sc(C)c1C,21µM*,0,2,-25,4%,10µM*
Cc1ccc(NC(=O)CSc2nnc(C3CC3)n2N)cc1S(=O)(=O)N1CCOCC1,14%,14,5,0,/,8%
Cn1c2ccccc2n2c(=O)cc(-c3ccccc3)c(C#N)c12,2%,-8,-6,-19,-17%,-14%
CCOC(=O)C1CCN(C2CC(=O)N(c3cccc(Cl)c3)C2=O)CC1 (configuration not stated),0%,-5,0,-8,1%,-4%
CCn1cc(CN2CCCC(C(=O)Nc3cccc(-n4cccn4)c3)C2)c(C)n1 (configuration not stated),-3%,-4,-21,9,0%,-5%
S=C(Nc1ccccc1)c1nc2ccccc2s1,?,19,4,22,0%,?
COc1cc(C)c(Cl)cc1S(=O)(=O)n1cnc(C)c1,-7%,-14,5,8,0%,-13%
C#CCNC(=O)C1=C[C@@H](c2csc3ccccc23)C[C@@H](OCc2ccc(CO)cc2)O1,16µM*,16,-4,0,0%,?
O=C(O)C1=C[C@H](c2csc3ccccc23)C[C@H](OCc2ccc(CO)cc2)O1,-1%,-12,6,1,-2%,12%
COc1ccc(-n2c(C)cc(/C=C3\C(=N)N4N=C(CC(=O)N5CCOCC5)SC4=NC3=O)c2C)cc1,-3%,-5,0,25,-6%,-21%
COc1ccc(S(=O)(=O)NCc2ccncc2)cc1NC(=O)c1ccc(Cl)cc1,16µM*,-27,-19,-67*,/,15µM*
CCc1ccc(/C=C/c2c([N+](=O)[O-])c(=O)n(C)c(=O)n2C)cc1,?,-11,-7,-98*,-2%,?
Cc1ccn(CCC(=O)NC2CCCc3c2cnn3-c2cccc(C)c2C)n1 (configuration not stated),?,16,0,10,-1%,-1%
Cc1ccc(NC(=O)CN2C(=O)c3cccnc3Oc3ccc(Cl)cc32)cc1,21µM*,/,19,/,-3%,29µM*
O=C(O)CC(NNC(=O)c1ccccc1)C(=O)Nc1ccc([N+](=O)[O-])cc1 (configuration not stated),2%,-14,4,2,-2%,3%
O=C(Nc1cccc2ccccc12)/C(=C/c1ccc([N+](=O)[O-])cc1)NC(=O)c1ccccc1,8.2µM*,-13,-7,-13,-1%,21µM*
Cn1cc(/C=N/Nc2ccccc2)c2ccccc21,?,-27,-10,49,-7%,?
COC(=O)c1c(NC(=S)NN2CCOCC2)sc2c1CCCC2,?,-16,22,-13,/,15µM*
COc1ccc(CC(=O)Nc2ccc3nc(N4CCCCC4)cc(C)c3c2)cc1,23µM*,/,-3,/,4%,?
CCN1CCCC1CNC(=O)c1ccc(Sc2ccccc2Cl)c([N+](=O)[O-])c1 (configuration not stated),?,-75*,-15,-50*,/,?
O=C(COC(=O)c1ccc2ccccc2n1)Nc1ccccc1F,-1%,-17,-10,19,-13%,17%
SMILES,TDP1 cell CPT,D3 antag,D3 ag,IL1B secr inh,ClpP mod,DT40 TDP1 no CPT
CCN1C(=O)S/C(=C\c2ccc(N3CCOCC3)cc2C)C1=O,15µM*,8,13,-54*,1%,16µM*
O=C(NS(=O)(=O)c1ccc2c(c1)OCCO2)c1ccccc1,-26%,-85*,2,9,1%,-19%
Cc1ccc(CNc2nc(-c3ccco3)nn2S(C)(=O)=O)cc1,6%,/,8,/,-4%,-6%
COc1ccc2nc(NC(=O)c3ccccc3[N+](=O)[O-])sc2c1,-3%,-23,-5,-7,-1%,3%
Cc1ccc2nc(-c3ccc(C)o3)c(NC3CCCC3)n2c1,11µM*,/,/,/,4%,13µM*
Cc1cc(NC2=CC(=O)C(=O)c3ccccc32)no1,6.5µM*,?,-15,-101*,-3%,12µM*
COc1ccc(C)cc1NC(=O)CCC(=O)Nc1ccc2nc(N3CCN(C)CC3)cc(C)c2c1,?,?,-35,-2,28µM*,?
COC(=O)[C@@H]1CCCN1Cc1ccc2c(c1)CN(Cc1ccc3c(c1)OCCO3)CCO2,16%[9.04 µM],/,/,/,/,-13%
CC#CCN1C=C(C(=O)OCC)C(C)N(Cc2ccc(Br)cc2)S1(=O)=O (configuration not stated),18µM*,?,3,-13,-2%,23µM*
CN1CCN(C(=O)CCCN2C(=O)/C(=C/c3cccc(Br)c3)SC2=S)CC1,-22%,-22,-15,-100*,/,?
CC1=C(C(=O)OC2CCCC2)C(c2ccccc2C(F)(F)F)CC(=O)N1 (configuration not stated),18µM*,/,2,/,-1%,15µM*
CN(CCOc1ccc(Cl)cc1)c1ccc(S(=O)(=O)N2CCCCC2)cn1,18µM*,-9,1,0,?,23µM*
Cc1ccc(-c2nnc(SCC(=O)N(C)C)nc2-c2ccc(C)cc2)cc1,?,0,-1,0,/,23µM*

# Screens (PubChem BioAssay)
